HCV inhibitor: qHTS Assay for Inhibitors of Hepatitis C Virus (HCV); Huh7.5.1 HCVcc-Cre infection, luciferase reporter, 44 h; actives 3.4% (n = 340,000); Potency, µM (doses to about 41.8 µM), for inactives: at the highest dose activity change, negative = inhibition, usual class: inhibitors; active means well fitted inhibition curve with a large enough effect; inconclusive means small, poorly fitted or top-dose-only effect, or another doubt; inactive means no such curve, though single readings can be large or run the other way; further: potency means the concentration at half of the fitted maximal effect; on the % scale 0 is the no-effect control and ±100 the full control effect
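A cell-based infection assay in which seeded cells (1,000 per well) receive test compound after 4 h, are inoculated with HCVcc-Cre at approximately 0.5 moi, and are incubated 44 h before luminescence detection.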
Lassa entry inh: qHTS for Inhibitors of binding or entry into cells for Lassa Virus | actives 1.2% (n = 300,000) | Lassa virus pseudotype entry inhibition, cell reporter | Potency, µM (doses to about 37.9 µM), inactives show at the highest dose activity change, negative = inhibition, actives largely listed as inhibitors; calls by dose curve; tested in HEK293 cells; further: potency means the concentration at half of the fitted maximal effect; on the % scale 0 is the no-effect control and ±100 the full control effect; nearly all actives have a fitted effect of over 50% in size
MARV entry inh: qHTS for inhibitors of binding or entry into cells for Marburg Virus; Marburg virus pseudotyped entry inhibition, cell reporter; Potency, µM (titrated, usually from 37.8 µM), inactives show at the highest dose activity change, negative = inhibition, actives largely listed as inhibitors; actives 1.8% (n = 300,000); AID 540276, 2011; calls by dose curve; tested in HEK293 cells; further: potency means the concentration at half of the fitted maximal effect; on the % scale 0 is the no-effect control and ±100 the full control effect
Shiga toxin inh: A qHTS for Small Molecule Inhibitors of Shiga Toxin. actives 9.2% (n = 290,000). Vero cells, Shiga toxin protein synthesis inhibition reporter. inhibition, % at 38.7 µM; in the data active means inhibition mostly above about 28%, no sharp cut-off; inactive means mostly below about 43%; further: 0% is about no effect
FMDV antiviral: High Throughput Screening for Foot and Mouth Disease Virus Antivirals | FMDV antiviral cell-based qHTS | Potency, µM (titrated, usually from 57.9 µM), without a hit: at the highest dose activity change, negative = inhibition, most hits filed as inhibitors | actives 1.2% (n = 410,000) | AID 1159524, 2015; calls by dose curve; tested in HEK293T cells; further: read-out not given here; potency means the concentration at half of the fitted maximal effect; on the % scale 0 is the no-effect control and ±100 the full control effect; nearly all actives have a fitted effect of over 45% in size
Cycloheximide cs: Cycloheximide Counterscreen for Small Molecule Inhibitors of Shiga Toxin | cell reporter, cycloheximide protein synthesis inhibition counterscreen | max response, % | actives 12% (n = 300,000); in the data active means max response mostly above about 13%, no sharp cut-off; inactive means mostly below about 14%; further: read at 38.3 µM for the half of the compounds with a filed dose; 0% is about no effect
* hit, by the source's call; ? = inconclusive; · = no result shown; + = active, no number; ! = a repeat was not active; [ ] = remark or other dose. A selection: hits, their analogues and other compounds. The true share with any hit is near 13%.

SMILES	HCV inhibitor	Lassa entry inh	MARV entry inh	Shiga toxin inh	FMDV antiviral	Cycloheximide cs
C/C(CC(=O)Nc1cc(Cl)ccc1Cl)=N\NC(=O)c1ccccc1Br	18.5%	·	·	11.9	-8.5%	9.3
CC(C)c1nnc(NC(=O)CCC(=O)NCCc2ccccc2)s1	-0.9%	1.1%	9.5%	10.7	9.5%	1.0
CSc1nsc(SCC(=O)Nc2ccc(C(C)=O)cc2)n1	-4.5%	10.9%	3.1%	71.8*	39.1%	47.5*
CCOC(=O)c1[nH]c(C)c(C(=O)Nc2ccccc2F)c1C	?	?	0.5%	59.7*	47.2%	25.0*
Cc1cc(C)c(S(=O)(=O)Nc2ccc3oc(C)c(C(=O)OC(C)C)c3c2)cc1C	·	24.7%[46.1 µM]	-18.6%[46.1 µM]	·	21.8%	·
Cc1ccc2cc(CN(Cc3ccc4c(c3)OCO4)Cc3nnnn3Cc3ccco3)c(=O)[nH]c2c1	15.8µM*!	?	?	22.7	0.8%	-11.0
CC1CCN(c2ccc3nnc(CCC(=O)NC(C)C)n3n2)CC1	16.7%	-23.1%	?	-3.7	-8.6%	-1.0
CCCOc1ccc(-c2cn3ccccc3n2)cc1[N+](=O)[O-]	?	?	?	+	27.6%	134.3*
Cc1cc(C(=O)N/N=C/c2cc(Br)ccc2OC(=O)c2ccccc2Cl)n[nH]1	?	10µM*	10µM*	28.9	-13.2%	11.9
Cc1cccc(OCC(=O)N2CCc3ccccc3C2)c1	4.2%	-3.0%	?	33.4*	39.5%	26.7*
Cc1ccc(O)c(NC(=O)c2cc(-c3ccc(F)cc3)on2)c1	0.5%	12.6%[46.1 µM]	?	40.7	6.4%	41.5*
CN(Cc1ccccc1Cl)C(=O)c1cc2ccccc2o1	9.5%	?	8.2%[46.1 µM]	39.4*	36.6%	30.5*
N#Cc1nc(-c2cccs2)oc1N1CCN(c2ccccc2)CC1	2.82µM*	-1.5%	?	-4.4	-19.2%	-2.5
O=C(Nc1ncc(Cc2cccc(Cl)c2)s1)C1CCCO1 (configuration not stated)	-5.3%	?	?	115.8*	62.6%	69.1*
COc1ccccc1NS(=O)(=O)c1ccc(C)c(C(=O)NCC(c2cccs2)N2CCOCC2)c1 (configuration not stated)	-8.9%	·	3.8%	·	64.9%	·
COc1ccc(/C=C(\C#N)C(=O)NC(C)c2ccccc2)cc1O (configuration not stated)	0.1%	0.9%	-6.5%[46.1 µM]	16.6	-3.4%	12.9*
CC(=O)Nc1ccc(C(=O)NNC(=O)c2ccccc2-n2cccc2)cc1	7.2%	·	·	·	-10.0%	·
CN(C)c1cc(C(F)(F)F)nc(-c2ccccn2)n1	9.9%	?	-0.3%	-13.1	18.2%	8.8
CN(N=O)c1ccc(C=C2C=Cc3ccccc32)cc1	-28.1%	?	0.2%	·	-1.0%	·
CCN(CC)CCCNc1oc(/C=C/c2ccc(OC)c(OC)c2)nc1C#N	·	15.9%[46.1 µM]	-16.2%[46.1 µM]	·	-0.5%	·
Cc1ccc(C)c2c1[nH]c1ccccc12	7.94µM*	-4.9%	7.0%	14.9	-1.0%	-2.0
O=C(Nc1ccc2c(c1)CCC2)c1cc(F)cc(F)c1	?	-7.2%	-15.1%	·	22.3%	·
CSc1ccccc1NC(=O)c1cc2c(=O)n3ccccc3nc2s1	6.1%	?	2.0%	-9.3	-6.0%	-1.5
CC(Cc1ccccc1)C(=O)Nc1ccc(Br)cc1 (configuration not stated)	-6.9%	·	·	99.8*	34.8%	36.2*
COc1ccc(/C(C)=N/Nc2nccnc2Cl)cc1	-7.2%	·	·	·	45.6%	·
SMILES	HCV inhibitor	Lassa entry inh	MARV entry inh	Shiga toxin inh	FMDV antiviral	Cycloheximide cs
O=c1cc(-c2ccccc2)oc2cc(O)ccc12	3.1%	·	·	76.7*	44.6%	50.6*
C=CCn1c(NC(=O)c2ccc(C)cc2)nc2ccccc21	-11.4%	?	?	41.6	27.6%	15.6*
Cc1c(-c2ccccc2)n[nH]c1C(=O)NN	-3.4%	-1.5%	-1.2%[46.1 µM]	97.1*	48.8%	42.6*
Clc1ccc(-n2nnnc2-c2cnc(-c3ccncc3)nc2-c2cccs2)cc1	22.4µM*	?	?	12.9	-1.8%	-4.5
Cc1ccnc(NC(=O)c2ccc(Cl)s2)c1	-19.0%	·	·	69.5*	73.5%	53.0*
CSc1ccccc1NC(=O)c1ccc(C)o1	4.9%	?	19.3%	50.6*	48.0%	19.8*
O=C(OCC#CCSc1nnc(-c2ccccc2)o1)c1ccco1	-13.3%	0.3%	0.5%	28.7	28.0%	6.7
c1ccc(OCc2nc3ccccc3[nH]2)cc1	?	?	3.8%	75.4*	45.1%	48.6*
CCN1C(=O)/C(=C/N(C(C)=O)c2ccccc2)N(c2ccccc2)C1=S	-8.1%	-23.9%	-1.2%[46.1 µM]	-4.6	31.6µM*	-2.4
CN1C(=O)CSc2ccc(NC(=O)N3CCN(c4ccccn4)CC3)cc21	?	-7.0%	?	4.4	?	-4.5
Cc1ccc(NC(=O)/C=C/c2ccc([N+](=O)[O-])s2)c(C)c1	?	?	?	+	12.6µM*	22.2*
Cc1ccc(Cl)cc1NC(=O)CN1C(=O)COc2ccc(S(=O)(=O)N3CCOCC3)cc21	17.5%	23.5%[46.1 µM]	·	-3.5	8.2%	11.7
O=C(Nc1cccc(Cl)c1)Nc1ccccc1C(=O)O	8.7%	·	·	47.0*	-5.6%	23.9*
CCOC(=O)c1[nH]c(C)c(C(=O)Nc2ccc(C)c(C)c2)c1C	?	·	·	13.1	44.5%	14.6*
COc1ccc(C(F)(F)F)cc1N/C=C/c1nnnn1-c1ccc(C)cc1	?	?	?	-8.8	6.8%	8.7
O=C(Nc1ncc(Cc2cccc(Cl)c2Cl)s1)C1CCCO1 (configuration not stated)	7.0%	?	?	100.5*	-2.3%	47.5*
O=C(C1CCN(c2nc3ccc(Br)cc3s2)CC1)N1CCC2(CC1)OCCO2	3.16µM*	-12.8%	?	59.2*	-27.5%	29.6*
CCc1ccc(S(=O)(=O)c2nnn3c2nc(Nc2cc(OC)cc(OC)c2)c2cc(Cl)ccc23)cc1	·	·	-23.1%[46.1 µM]	·	16.3%	·
N#Cc1ccc(COc2cccc3cccnc23)cc1	?	1.3%	17.9%[46.1 µM]	35.7*	24.8%	24.9*
CC1CCN(C(=S)NC(=O)c2ccco2)CC1	14.0%	?	5.2%[46.1 µM]	50.0	-10.3%	33.1*
O=C1c2ccccc2NC(c2cccc(Cl)c2)N1N=C1CCCCCC1 (configuration not stated)	-7.5%	11.2%	9.1%	52.1	38.1%	37.2*
COc1ccc(C(=O)Nc2ccc(SC(F)F)cc2)cc1	?	15.0%	?	97.8*	10.0%	49.1*
CC(C)(C)NC(=O)Nc1ccccc1C(N)=O	21.4%	16.7%	19.2%	-2.5	·	-1.4

Screening data as filed in PubChem BioAssay.
